Only some compounds are listed: those with a hit (about 2.4% of all), similar ones and a draw of the others.
D2 PAM-1 – Beta-Arrestin HTS for Positive Allosteric Modulators of the Human D2 Dopamine Receptor: Potentiators. D(2) dopamine receptor (Homo sapiens), P14416. DiscoveRx D2 beta-arrestin cells, luminescence, 90 min; 100% = 57 uM dopamine signal. potentiation, % (concentration not given with the values). 0.23% of 360,000 active. AID 624464, 2012; in the data active = potentiation above about 50%
Target sequence (P14416 whole entry, looked up): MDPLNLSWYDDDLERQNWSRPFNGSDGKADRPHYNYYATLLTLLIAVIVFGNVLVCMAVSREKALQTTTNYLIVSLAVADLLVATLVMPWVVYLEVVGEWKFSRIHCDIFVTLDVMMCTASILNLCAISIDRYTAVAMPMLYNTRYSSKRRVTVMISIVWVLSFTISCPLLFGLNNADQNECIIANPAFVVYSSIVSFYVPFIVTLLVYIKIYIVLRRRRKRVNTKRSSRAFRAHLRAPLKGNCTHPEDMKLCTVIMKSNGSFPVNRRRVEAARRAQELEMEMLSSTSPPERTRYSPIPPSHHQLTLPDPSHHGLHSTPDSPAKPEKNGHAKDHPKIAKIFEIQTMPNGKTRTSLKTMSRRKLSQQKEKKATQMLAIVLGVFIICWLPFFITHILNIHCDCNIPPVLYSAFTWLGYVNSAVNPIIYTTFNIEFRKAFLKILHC
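PathHunter beta-arrestin assay in DiscoveRx D2 cells. Compounds were added with an EC20 of dopamine (50 nM final) for 90 min at 37 deg C. Luminescence was read 1 h after detection reagent, with 57 uM dopamine as the EC100 control.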
D2 ag-1 – HTS Assay for Allosteric Agonists of the Human D2 Dopamine Receptor: Primary Screen for Agonists; D(2) dopamine receptor (Homo sapiens), P14416; HEK293 T-REx D2 cells, calcium flux agonist mode; activation, % at 2 µM; 0.53% of 340,000 active;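 active = activation over 3 SD above normal in the single-dose calcium agonist read, cut at about 30% in these data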
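Tetracycline-induced HEK293 Trex cells with D2 receptor force-coupled to calcium signaling, plated overnight at 30 C and loaded with no-wash calcium dye. Calcium flux read kinetically for 180 s after compound addition; responses flag agonists.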
D2 ag-2 – Beta-Arrestin HTS for Positive Allosteric Modulators of the Human D2 Dopamine Receptor: Agonists; D(2) dopamine receptor (Homo sapiens), P14416; DiscoveRx PathHunter D2 beta-arrestin, luminescence, 90 min; 100% = 57 uM dopamine signal; activation, % (test concentration not listed); 0.084% of 360,000 active; in the data active = activation above about 40%
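DiscoveRx PathHunter D2 beta-arrestin cells (2,100/well) attached overnight, then compound-stimulated 90 min at 37 C in HBSS/10 mM HEPES/0.1% Tween-20 buffer; beta-galactosidase complementation read by luminescence after 1 h at ambient temperature. Dopamine 57 uM final (EC100) as control.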
D2 PAM-2 – HTS Assay for Positive Allosteric Modulators of the Human D2 Dopamine Receptor: Primary Screen for Potentiators; HEK293 T-REx D2, calcium flux, EC20 dopamine potentiation; D(2) dopamine receptor (Homo sapiens), P14416; potentiation, % at 10 µM; 0.34% of 340,000 active;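 active = potentiation over 3 SD above the plate norm, cut at about 30% in these data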
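Cells plated with tetracycline inducer and held overnight at 30 C; calcium dye loaded 30–90 min at room temperature; baseline taken, compound added and read 180 s; EC20 dopamine then added and read 180 s.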
D2 antagonist – HTS Assay for Allosteric Antagonists of the Human D2 Dopamine Receptor: Primary Screen for Antagonists | inhibition, % at 10 µM | 2% of 340,000 active | D(2) dopamine receptor (Homo sapiens), P14416 | HEK293 TREx D2 cells, calcium flux, dopamine EC80; in the data active = inhibition above about 30%; inactive = below that, where a call was filed
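Compounds are added to dye-loaded, induced HEK293 T-REx cells coupled to calcium release via D2; after a 3 min kinetic read an EC80 dopamine stimulus is given and fluorescence is recorded for 3 more min.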
A number is an active result; 0 = inactive; ? = inconclusive; - = no result shown.

SMILES | D2 PAM-1 | D2 ag-1 | D2 ag-2 | D2 PAM-2 | D2 antagonist
O=S(=O)(c1cc(Cl)cc(Cl)c1)N1CCCC1c1nc2ccccc2s1 (stereo not given) | 0 | 0 | 0 | 43 | 0
Cc1ccc(S(=O)(=O)N2CCN(C(=O)C(C)Cn3nc(C)c(C)c3C)CC2)cc1 (stereo not given) | 0 | 0 | 0 | 0 | 0
c1ccc(-c2nc(NCc3ccco3)c3oc4ccccc4c3n2)cc1 | 0 | 0 | 0 | 33 | 0
COc1ccc(OC)c(NC(=O)CSc2nncc(=O)n2N)c1 | 0 | 0 | 0 | 0 | 36.0
COc1cc(NC(=O)Cn2cnc(S(=O)(=O)N3CCOCC3)c2)cc(OC)c1OC | 0 | 0 | 0 | 0 | 45.4
COc1ccccc1OCCNC(=O)C1CCN(C(C)=O)CC1 | 0 | 0 | 0 | 30.6 | 0
Cc1ccc(CNC(=O)c2ccc(N3CCC4(CC3)CC(c3ccccc3)=NO4)c([N+](=O)[O-])c2)cc1 | 0 | 0 | 0 | 0 | 45
COc1ccc(OC)c(NC(=O)N(C)CCc2c(C)nn(C)c2C)c1 | - | 0 | - | 0 | -
O=C(Nc1ccccc1)OCCN1CCN(Cc2ccccc2)CCC1=O | 0 | 0 | 0 | 0 | 0
CCOC(=O)N1CCc2c(sc3c2c(=O)n(-c2ccccc2C(F)(F)F)c(=O)n3Cc2ccccc2C)C1 | - | - | - | 0 | -
CN(C(=O)c1ccc(C#N)cc1)c1nnc(-c2ccccn2)s1 | 0 | 0 | 0 | 0 | 0
CCOc1cccc2sc(N(CCN(C)C)C(=O)c3ccc(Br)s3)nc12 | 0 | 0 | 0 | 0 | 33
N/C(CN1CCCC1=O)=N\OC(=O)c1ccc(Cl)c(Cl)c1 | 110 | 0 | ? | 0 | 0
CCOc1ccc(C(=O)NCC(c2ccc3c(c2)OCO3)N2CCN(c3ccc(F)cc3)CC2)cc1 (stereo not given) | - | - | - | 0 | -
COc1ccc(CC(=O)Nc2cccc(-c3nnc(-c4ccc(C)cc4)o3)c2)cc1OC | 0 | 0 | ? | 0 | 0
Cc1ccccc1S(=O)(=O)NC(=O)C1(C)CCN1C(=O)CC1CCCC1 (stereo not given) | 0 | - | 0 | - | -
COC(=O)c1cccnc1-n1c(=O)c2cccnc2n(CC(=O)Nc2cccc(C(F)(F)F)c2)c1=O | - | 0 | - | 0 | -
Cc1cc2c(cc1S(=O)(=O)Nc1cccc(F)c1)n(C)c(=O)c(=O)n2C | 0 | 0 | 0 | 0 | 0
O=C(COC(=O)/C=C/C(=O)N1CCN(c2ccccc2)CC1)NC(c1ccccc1)c1ccccc1 | 0 | 0 | 0 | 0 | 69
CCc1c(C)c(C#N)c2nc3ccccc3n2c1Nc1cccc(C(F)(F)F)c1 | - | 0 | - | 0 | -
O=C(c1cccc(Br)c1)N1CCN(c2ccc(N3CCOCC3)nn2)CC1 | 0 | 0 | 0 | 0 | 33
Cc1sc2nc(CSc3ccccc3)nc(N3CCN(C)CC3)c2c1C | 0 | 0 | 0 | 0 | 89.9
Cc1onc(-c2c(F)cccc2Cl)c1C(=O)OCC(=O)c1c[nH]c2ccccc12 | 0 | 0 | 0 | 0 | 0
Cc1ccc(C(=O)C(C)OC(=O)CCS(=O)(=O)c2ccc(C)cc2)cc1 (stereo not given) | 0 | 0 | 0 | 0 | 0
Cc1cccc(C)c1NC(=O)CN1C(=O)N(C)Cc2ccccc21 | 0 | 0 | 0 | 0 | 45
SMILES | D2 PAM-1 | D2 ag-1 | D2 ag-2 | D2 PAM-2 | D2 antagonist
N/C(=N\OC(=O)c1ccc(F)cc1)c1cccc([N+](=O)[O-])c1 | 65 | 0 | ? | 0 | 0
Cc1nn(C)c(C)c1N1C(=O)c2cccc3c(N)ccc(c23)C1=O | 0 | 115.4 | 0 | 0 | 0
CCC(C)(C)NC(=O)CN(Cc1ccc2c(c1)OCO2)C(=O)CCC(=O)Nc1nccs1 | 0 | 0 | 0 | 0 | 40.8
CCOc1ccc(Br)cc1CNCCSc1nnnn1-c1ccccc1 | - | 0 | - | 0 | -
O=C(CC1Nc2ccccc2NC1=O)NC1CCCCC1 (stereo not given) | 0 | 0 | 0 | 0 | 0
CCc1ccc(NC(=O)CCC(=O)Nc2nnc(C(C)C)s2)cc1 | 0 | 0 | 0 | 0 | 43
C=CCn1c(SCC(=O)Nc2ccc(OC)cc2)nc2c([nH]c3ccccc32)c1=O | 0 | 0 | 0 | 0 | 33
Cc1cccc(C)c1N1C(=O)c2cccc([N+](=O)[O-])c2C1=O | 83 | 0 | 0 | 0 | 0
C=CCc1ccc(OCCCCN2CC(C)CC(C)C2)c(OC)c1 (stereo not given) | 0 | 0 | 0 | 0 | 39
O=C1C=C(c2cc(F)ccc2F)C[C@@H](c2ccc(Cl)cc2)C1 | 0 | 0 | 0 | 0 | 0
CCc1nnc(NC(=O)CCC(=O)Nc2ccc(C)cc2)s1 | 0 | 0 | 0 | 0 | 43
CCOc1ccc(C(C)NC(=S)NC2CCCCC2)cc1OCC (stereo not given) | 0 | 0 | 0 | 0 | 41
CCCC(=O)Nc1ccc(OCC(=O)OC)cc1 | 0 | 0 | 0 | 0 | 0
C=CCN1C(=O)C(CC(=O)O)SC1=Nc1cccc([N+](=O)[O-])c1 (stereo not given) | 0 | 0 | 0 | 0 | 0
Cc1ccc(C(=O)Nc2ccc3oc(-c4ccncc4)nc3c2)c(Cl)c1 | - | 0 | - | 0 | -
CCN(CC(=O)Nc1ccc2c(c1)OCCO2)C(=O)COc1cc(C)ccc1Cl | 0 | 0 | 0 | 0 | 33
CCOC(=O)C1CCN(C(=O)COC(=O)c2ccc([N+](=O)[O-])o2)CC1 | 0 | 0 | ? | 0 | 0
Nc1ccc(/C=C/C(=O)c2cccs2)cc1 | 0 | 0 | 0 | 0 | 60
Cc1ccc2[nH]c(CSc3nnc(NC(=O)c4ccc(Cl)cc4)s3)cc(=O)c2c1 | - | 0 | - | 0 | -
COc1cccc(CNC(=O)Cn2c(=O)oc3cc(S(=O)(=O)N4CCCC4)ccc32)c1 | - | - | - | 0 | -
CCCCCCc1cc2cc(-c3nnc(-c4ccccc4OC)o3)c(=O)oc2cc1O | 155 | 110 | ? | 0 | 0
Nc1nc(CN2CCN(Cc3ccccc3)CC2)nc(N2CCCc3ccccc32)n1 | 0 | 0 | 0 | 0 | 63
CN(C)c1ccc(-c2nnc3n(Cc4ccccc4)c(=O)c4ccccc4n23)cc1 | - | 0 | - | 0 | -
Cc1ccc2oc(=O)c3cnn(CC(=O)N4CCN(c5ccc(F)cc5)CC4)c3c2c1 | - | 0 | - | 0 | -
N#Cc1ccc(C(=O)Nc2ccc(Cl)c(-c3nc4cc(Cl)ccc4o3)c2)c(F)c1 | - | 0 | - | 0 | -
CCOC(=O)C1(CCOc2ccccc2)CCN(Cc2cccc(-n3cccn3)c2)CC1 | 0 | 0 | 0 | 0 | 0
